Screening data as filed in PubChem.
LT uptake inh – blocks cellular internalization of anthrax lethal toxin. Potency, µM (doses to about 40 µM), hits mostly inhibitors. AID 912. hit rate 0.67% among 70,000. Cells, anthrax lethal toxin internalization, FRET ratio (460/530); also: nearly all actives have a fitted effect of over 50% in size
AmpC inh det – blocks E. coli AmpC beta-lactamase in presence of detergent; hit rate 0.09% among 71,000; Potency, µM (highest dose often 28.7 µM); purified AmpC, nitrocefin hydrolysis with detergent; P00811; AID 584; active = well fitted curve in the direction sought with a large enough effect; inconclusive = small, poorly fitted or top-dose-only effect
Target sequence (P00811 whole entry, looked up): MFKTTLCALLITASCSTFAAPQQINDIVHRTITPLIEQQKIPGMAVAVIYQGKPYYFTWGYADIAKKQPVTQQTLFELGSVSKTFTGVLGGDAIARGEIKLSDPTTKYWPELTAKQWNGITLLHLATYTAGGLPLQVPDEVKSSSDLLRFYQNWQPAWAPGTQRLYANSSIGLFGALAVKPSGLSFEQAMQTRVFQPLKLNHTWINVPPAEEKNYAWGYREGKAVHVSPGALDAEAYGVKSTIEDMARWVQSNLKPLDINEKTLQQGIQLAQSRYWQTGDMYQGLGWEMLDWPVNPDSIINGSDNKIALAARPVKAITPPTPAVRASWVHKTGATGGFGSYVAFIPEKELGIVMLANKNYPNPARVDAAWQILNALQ
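E. coli AmpC (5.3 nM) in 20 mM phosphate pH 7.0 with 0.01% Triton X-100, preincubated 15 min RT with compound; nitrocefin (2 uL of 800 uM stock) hydrolysis followed by 480 nm absorbance every 20 s over 4 min.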
AmpC inh no det – inhibitors of E. coli AmpC beta-lactamase without detergent; AmpC nitrocefin hydrolysis, absorbance 480 nm, no detergent; Potency, µM (highest dose often 28.7 µM); hit rate 1.8% among 71,000; AID 585
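Enzyme, pH 7.0 phosphate. Compound titrations were pre-incubated with AmpC for 15 min at room temperature before nitrocefin (stock 800 uM) addition; product formation was recorded at 480 nm every 20 s for 4 min.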
Prx2 Sm inh – Schistosoma mansoni Prx2 inhibition; Potency, µM; S. mansoni Prx2 activity coupled to TGR/GSH (TGR is thioredoxin glutathione reductase), NADPH fluorescence loss, qHTS; hit rate 0.07% among 65,000; AID 448
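Prx2 activity was followed as the loss of NADPH fluorescence (ex 365/em 450 nm), read every 30 sec for 8 min after H2O2 start. The enzyme mix (50 nM Prx2, 25 nM TGR, GSH, NADPH; pH 7.4 phosphate buffer) was incubated with compound for 15 min at room temperature first.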
A number is an active result; n = inactive; u = inconclusive; x = no result given; ! = repeats disagree; [ ] = another dose, or the depositor's remark. Sampled rows, rich in hits. Any-hit rate of the full collection: about 2.6%. Unless noted, calls follow the shape of the full dose curve.

SMILES | LT uptake inh | AmpC inh det | AmpC inh no det | Prx2 Sm inh
CCOC(=O)N1CCN(C(=O)CSc2nnc(Cn3c(=O)sc4ccccc43)n2C)CC1 | n | n | 4µM[single pt active] | n
COc1ccc(OC)c(C2CC(=O)N3CN(c4ccccc4)CSC3=C2C#N)c1 (stereo not drawn) | n | n | n | n
O=C(Cn1nc(Cc2cccnc2)c2ccccc2c1=O)N1CCC2(CC1)OCCO2 | n | n | n | n
Cc1nn(-c2nnc(C)c(=O)[nH]2)c(C)c1SCC(=O)Nc1ccc(C(C)C)cc1 | n | n | n | n
C[N+](C)(C)/N=C\c1ccc(O)c(O)c1 | u | n[5.75 µM] | n[5.75 µM] | n
O=C(CP(=O)(CO)CO)c1ccc(Cl)cc1 | n | n | n | n
COc1ccc(NC(=O)c2cc(CC(C)C)on2)cc1OC | n | n | 4µM[single pt active] | n
Cc1ccc(N2C(=O)CC(=O)NC2=O)cc1 | n | n | n | n
c1ccc(OCc2nnc3sc(C4COc5ccccc5O4)nn23)cc1 (stereo not drawn) | n | n | n | n
O=C(Nc1cccc(-c2nnc(-c3ccccc3)o2)c1)c1ccc(Br)o1 | 10µM | n | n | u
C=CCn1c(SCc2ccc(C(=O)OC)cc2)nnc1-c1sc(N)nc1C | n | n | n | n
Clc1ccc(Nc2ncnc3c2cnn3-c2ccccc2)cc1 | 10µM | n | n | n
Cc1ccc(OCC(O)CN2CCN(CC(O)COc3ccc(C)cc3)CC2)cc1 (stereo not drawn) | n | n | n | n
Cc1ccccc1-c1nc(CS(=O)(=O)CC(=O)NCCN2CCOCC2)c(C)o1 | n | n | n | n
O=C(c1ccc(COc2ccc(Cl)cc2)o1)N1CCN(Cc2ccc3c(c2)OCO3)CC1 | n | n | n | x
COc1ccc(CCNC(=O)CSc2nc(N)c(C#N)c(-c3cccs3)c2C#N)cc1OC | u | n | n | n
COc1cccc(C2CC(c3ccccc3C)n3nc(N)nc3N2)c1 (stereo not drawn) | n | n | 4µM[single pt active] | n
CCOc1cc(C)c(S(=O)(=O)N2CCCC2)cc1C | n | n | n | n
CCOC(=O)N1CCC(NC(=O)C2CCCN(S(C)(=O)=O)C2)CC1 (stereo not drawn) | u | n | n | n
N#C/C(C(=O)c1ccccc1)=C1/SC=C(N)N1c1ccccc1 | n | n | 13µM | n
CC(=O)c1ccc(OCC(O)CN2CCN(Cc3ccc4c(c3)OCO4)CC2)cc1 (stereo not drawn) | n | n | 4µM[single pt active] | n
CC(C)C(NS(=O)(=O)c1ccc2c(c1)oc(=O)n2C)C(=O)N1CCN(C2CCCCC2)CC1 (stereo not drawn) | n | n | n | n
Cn1c(C(=O)NCC2CCCO2)cc2c(=O)n(C)c3ccccc3c21 (stereo not drawn) | n | n | 4µM[single pt active] | n
O=C1c2ccccc2C(Nc2ccccc2F)N1c1cccnc1 (stereo not drawn) | n | n | 4µM[single pt active] | n
CC(C)CCn1c(SCC#N)nc2c(sc3ccccc32)c1=O | n | n | n | n
SMILES | LT uptake inh | AmpC inh det | AmpC inh no det | Prx2 Sm inh
N#Cc1ccccc1Cn1c(=O)n(-c2ccc(CC(=O)NCc3ccco3)cc2)c(=O)c2sccc21 | u | n | 4µM[single pt active] | n
CN1CC=C(c2c[nH]c3ccccc23)CC1 | n | n | 4µM[single pt active] | n
CC(C)COC(=O)c1nnsc1NC(=O)Nc1ccccc1 | n | n | 16µM[single pt active] | n
Ic1ccccc1CN[C@@H]1C2CCN(CC2)[C@H]1C(c1ccccc1)c1ccccc1 | 16µM | n | n | n
COc1cc(-c2cccs2)cc(=O)c2c(C)oc(C)c12 | n | n | n | n
CCC(C)C(N)C(=O)NC(CCC(=O)OCc1ccccc1)C(N)=O (stereo not drawn) | n | n | n | n
CCN(CC)CCCNC(=O)c1cc2c(-c3ccc(Cl)cc3)nn(C)c2s1 | 2.5µM | n | 4µM[single pt active] | n
CCn1c(SCC(=O)c2c[nH]c3ccccc23)nnc1-c1cccs1 | n | n | n | n
O=C(CSc1nnc(-c2ccccc2)o1)N1CCN(c2ccccc2)CC1 | u | n | 13µM[single pt active] | n
O=S(=O)(Nc1ccn(-c2ccccc2)n1)c1ccc(Br)cc1 | u | n | 5µM | x
Cc1ccc(-c2nc(CS(=O)CC(=O)NCCN3CCCC3)c(C)o2)cc1 (stereo not drawn) | n | n | 4µM[single pt active] | n
Cc1csc2nc(CSc3nc4ccccc4o3)c(Br)n12 | 13µM | n | n | n
c1ccc(CCCN2CCN(CCOC(c3ccccc3)c3ccccc3)CC2)cc1 | 25µM | n | n | n
Cc1nc2ccc(S(=O)(=O)NC(C(=O)NCc3ccco3)C(C)C)cc2s1 (stereo not drawn) | n | n | 4µM[single pt active] | n
O=C(Nc1ccc(F)cc1F)c1cc(-c2ccco2)on1 | n | n | n | n
